# Rows were chosen to be rich in hits. Some 18% of all compounds tested hit in one or more screens of this group.
# IL-1B inflam inh – blocks inflammasome-driven IL-1 beta release; activity change, % at 57.5 µM; AID 743279; THP-1 LPS/ATP IL-1B secretion, AlphaLISA, 16 h; hits give low values; 360,000 compounds, 4.7% hits; in the data active means activity change below about -50%; inconclusive means mostly about -30% to -49%
#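 THP-1 cells pretreated 1 hr with compounds (up to 57.5 uM final), then stimulated with LPS (250 ng/mL final) plus ATP (1.25 mM final); secreted IL-1B measured by AlphaLISA after 16 hr, decreased signal indicating inhibition.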
# TDP1 inh – TDP1 (human) enzyme inhibition; Q9NUW8; Potency, µM (titrated, usually from 130 µM), for inactives: top-dose activity change, negative = inhibition, usual class: inhibitors; 350,000 compounds, 0.28% hits; recombinant TDP1, AlphaScreen DNA substrate cleavage; AID 485290; further: potency means the concentration at half of the fitted maximal effect; nearly all actives have a fitted effect of over 40% in size
#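 Enzyme-compound mixtures sat 15 min at room temperature, followed by a 5 min reaction with 15 nM final substrate and 10 min with AlphaScreen beads. Recombinant human Tdp1 was used at 1 nM final.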
# DT40 TDP1 CPT – DT40-hTDP1 cell growth loss with CPT. chicken DT40 Tdp1-/-;hTDP1 cells + 20 nM CPT, ATP luminescence, 48 h. 420,000 compounds, 12% hits. Potency, µM (series often up to 46.2 µM), without a hit: top-dose activity change, negative = growth inhibition, actives largely listed as inhibitors; further: potency means the concentration at half of the fitted maximal effect; nearly all actives have a fitted effect of over 55% in size
#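 Chicken DT40 Tdp1-/- cells complemented with human TDP1, 400 cells/well, exposed to compounds plus 20 nM camptothecin for at least 48 h at 37 C; viability read as ATP content by CellTiter-Glo luminescence.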
# Six1-Eya2 blk – Six1/Eya2 interaction inhibition | AID 651725 | AlphaScreen GST-Six1/His-Eya2 binding, biochemical; hits give low values | 360,000 compounds, 0.56% hits | activity change, % (no concentration beside the values); in the data active means activity change below about -65%; inconclusive means mostly about -30% to -63%
# Target sequence (O00167 whole entry, looked up): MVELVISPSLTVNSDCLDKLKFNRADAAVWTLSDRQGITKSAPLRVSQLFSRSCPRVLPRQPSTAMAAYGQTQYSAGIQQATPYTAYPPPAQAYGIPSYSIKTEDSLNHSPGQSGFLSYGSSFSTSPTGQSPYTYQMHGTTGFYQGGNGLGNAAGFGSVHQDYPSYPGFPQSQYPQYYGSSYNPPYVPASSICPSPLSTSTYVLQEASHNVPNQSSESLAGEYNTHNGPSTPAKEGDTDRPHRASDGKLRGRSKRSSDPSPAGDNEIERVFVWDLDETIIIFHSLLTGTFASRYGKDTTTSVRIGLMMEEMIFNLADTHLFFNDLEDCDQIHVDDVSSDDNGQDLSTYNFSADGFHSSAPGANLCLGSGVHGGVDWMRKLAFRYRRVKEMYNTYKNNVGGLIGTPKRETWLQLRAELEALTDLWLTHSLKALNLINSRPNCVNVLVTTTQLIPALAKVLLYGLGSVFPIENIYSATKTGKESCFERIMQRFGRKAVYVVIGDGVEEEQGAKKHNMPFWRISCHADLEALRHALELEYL
# Target sequence (Q15475 whole entry, looked up): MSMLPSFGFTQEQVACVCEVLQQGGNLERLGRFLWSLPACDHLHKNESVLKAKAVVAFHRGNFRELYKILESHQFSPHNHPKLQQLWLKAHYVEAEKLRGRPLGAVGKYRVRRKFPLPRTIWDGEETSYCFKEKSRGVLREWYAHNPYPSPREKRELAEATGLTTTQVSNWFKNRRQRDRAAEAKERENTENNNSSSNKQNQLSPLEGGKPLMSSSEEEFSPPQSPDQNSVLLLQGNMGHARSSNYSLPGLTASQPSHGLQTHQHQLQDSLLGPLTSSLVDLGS
#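 Homogeneous AlphaScreen proximity assay pairing GST-Six1 with His-tagged Eya2 (added as 5X mix: 250 nM and 500 nM) in 50 mM Tris pH 8.0, 300 mM NaCl, 1 mM TCEP. Glutathione donor and nickel acceptor beads; 1 h, 37 °C, dark.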
# DT40 TDP1 no CPT – qHTS for Inhibitors of human tyrosyl-DNA phosphodiesterase 1 (TDP1): qHTS in cells in absence of CPT; DT40 Tdp1-/- hTDP1 cells, no CPT, ATP luminescence, 48 h; Potency, µM (series often up to 46.2 µM), inactives show at the highest dose activity change, negative = growth inhibition, hits mostly inhibitors; 420,000 compounds, 15% hits; further: potency means the concentration at half of the fitted maximal effect; nearly all actives have a fitted effect of over 55% in size
#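 Seeded 400 DT40-hTDP1 cells/well (vehicle DMSO, no 20 nM CPT); pinned compounds; ≥48 hr at 37 °C; CellTiter-Glo luminescence as viability measure.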
# CtBP-E1A blk – inhibitors of CtBP/E1A interaction; activity change, % (test concentration not listed); 340,000 compounds, 0.49% hits; AID 651724; AlphaScreen GST-E1A/His-CtBP binding, 1536-well; hits give low values; in the data active means activity change below about -65%; inconclusive means mostly about -30% to -63%
#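 In 5 uL wells, 23 nL compound meets equimolar GST-E1A and His-CtBP (5X stock 125 nM each) for 2 h, 37 °C. Beads (5X, 50 ug/mL) then 1 h, 37 °C, dark.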
# * = called active by the depositor; ? = inconclusive; · = not tested or not shown; [ ] = another dose, or the depositor's remark. Unless noted, the call rests on the fitted dose curve; in most records, active means well fitted curve in the direction sought with a large enough effect; inconclusive means small, poorly fitted or top-dose-only effect, or another doubt; inactive means no such curve, though single readings can be large; an effect the other way counts as inactive or inconclusive. On the % scale 0 is the no-effect control and ±100 the full control effect.
SMILES,IL-1B inflam inh,TDP1 inh,DT40 TDP1 CPT,Six1-Eya2 blk,DT40 TDP1 no CPT,CtBP-E1A blk
CC(=O)NS(=O)(=O)c1ccc(NC(=O)c2cccc(OCc3c(C)noc3C)c2)cc1,21,2%,2%,5,0%,·
Cc1noc(C)c1-c1ccc2ncnc(NCc3cccs3)c2c1,·,·,12µM*,·,23µM*,·
COC(=O)CC1Oc2ccc(Cl)cc2-n2cc(-c3ccc(C)cc3)nc21 (stereo not given),·,6%,9.2µM*,·,6.5µM*,·
CC(C)Sc1cc(N2CCCC2)nc(-c2ccc(F)cc2)n1,2,8%,6%,9,?,11
CCCCc1nc2c(c3c1C[C@H](C)OC3)CN(S(=O)(=O)c1ccc(Cl)c3nonc13)CC2,·,10%[21 µM],·,·,·,·
Brc1cccc[n+]1CCCC[n+]1ccccc1Br,·,·,8.9µM*,·,16µM*,·
O=C(NNC(=O)c1cccs1)c1cccc(F)c1,-9,0%,3%,5,-4%,7
CCOC(=O)c1c(NC(=O)Cc2ccccc2)sc2c1CCN(C)C2,?,·,?,8,13µM*,23
COc1ccccc1-c1nnc(SC(C(=O)c2c[nH]c3ccccc23)c2ccccc2)n1C (stereo not given),-51*,8%,21µM*,-16,16µM*,·
Cc1oc2c(C)c3oc(=O)c(CC(=O)N4CCCCC4)c(C)c3cc2c1C,·,2%,21µM*,·,21µM*,·
S=C(NCCc1ccccc1)N1CCCC1,-7,·,11%,5,9%,1
CCC(C)[C@H]1CNCCN1CCc1cccc2ccccc12 (stereo not given in full),-7,?,16µM*,-1,?,-2
CCn1c(=O)c(C(=O)CN2CCN(S(=O)(=O)c3cc(C)ccc3C)CC2)c(N)n(Cc2ccccc2)c1=O,0,0%,10µM*,19,16µM*,0
Cc1ccc(S(=O)(=O)N2CCCC(C(=O)Nc3ccc(NC(=O)c4ccccn4)cc3)C2)cc1 (stereo not given),0,0%,?,19,?,6
O=[N+]([O-])c1cc(-c2nc(-c3ccccc3)no2)ccc1NCC1CCCO1 (stereo not given),·,6%,?,·,?,·
CC(C)(C)n1nnnc1C(c1cccs1)N(Cc1cccnc1)Cc1ccccc1Cl (stereo not given),-12,5%,?,-9,18µM*,-2
Cn1c(=O)c2cc(NC(=O)NCc3ccc(F)cc3)ccc2n1C/C=C/c1ccccc1,63,·,8.2µM*,-3,9.2µM*,1
Cc1cc(NC(=O)CCCN2C(=O)/C(=C/c3ccccc3Cl)SC2=S)no1,0,2%,?,-3,?,-3
COc1cccc(-c2nc(=S)c3c(n2Cc2ccco2)CCCC3)c1,0,9%,16µM*,5,?,16
COc1ccc2[nH]c(=O)c(CN(C3CCCCC3)C(c3nnnn3Cc3ccco3)C(C)C)cc2c1 (stereo not given),-93*,0%,12µM*,-21,?,0
Cc1ccc(CN2CCN(/N=C/c3ccc(N(C)C)cc3)CC2)cc1,25,5%,-22%,-12,?,-6
CN(C)CCNC(=O)c1ccc(CS(=O)(=O)c2ccc(Br)cc2)o1,-1,·,-8%,4,-4%,-1
O=C(Nc1nc(-c2ccco2)c(-c2ccco2)s1)C1CCC1,?,8%,15µM*,-27,18µM*,-14

# From PubChem BioAssay
